Source: PubChem BioAssay AID1210 (NMMLSC, 2008)
Activity calls are given as the source filed them.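 How the source made its calls: active means blocks over 70% of labeled estradiol binding at 10 µM, or over a set limit at 100 nM; inactive means the rest.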

Target: Estrogen receptor beta (Homo sapiens) (UniProt Q92731)
Assay: ERbeta ligand binders by competition, primary screen, cell-based, Cos7 ERbeta-GFP, flow cytometry (AID 1210);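 further: 0% = DMSO vehicle wells and 100% = complete loss of labeled estradiol signal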
Conditions: fluorescent estrogen binding, stronger effect = higher value
[1] = ligand binding inhibition, at 0.1 µM

Sequence of Estrogen receptor beta (Homo sapiens) (Q92731 whole entry, looked up): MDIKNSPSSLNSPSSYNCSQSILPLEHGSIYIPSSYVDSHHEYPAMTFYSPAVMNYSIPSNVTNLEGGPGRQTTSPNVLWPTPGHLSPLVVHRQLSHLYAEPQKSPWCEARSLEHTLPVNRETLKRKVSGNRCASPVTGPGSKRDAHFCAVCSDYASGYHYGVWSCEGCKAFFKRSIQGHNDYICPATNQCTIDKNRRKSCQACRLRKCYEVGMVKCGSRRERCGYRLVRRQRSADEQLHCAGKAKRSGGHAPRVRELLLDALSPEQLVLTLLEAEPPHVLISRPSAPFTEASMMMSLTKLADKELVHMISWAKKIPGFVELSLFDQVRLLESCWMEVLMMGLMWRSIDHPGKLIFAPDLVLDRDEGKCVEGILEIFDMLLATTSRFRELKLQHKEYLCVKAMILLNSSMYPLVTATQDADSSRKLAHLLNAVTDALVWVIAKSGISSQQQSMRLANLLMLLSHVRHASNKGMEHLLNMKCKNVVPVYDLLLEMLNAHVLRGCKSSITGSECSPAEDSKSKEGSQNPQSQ

Compound	inhibition (at 10 µM)	inhibition [1]
O=C1NCCCC2c3cc(O)c4ccccc4c3OC12N1CCCCC1 (stereo not drawn)	56% (inactive)	27%
Oc1ccc(-c2csc(-c3c[nH]c4ccccc34)n2)c(O)c1	81% (active)	29%
COc1ccc(C2CC(=O)Nc3ccccc3S2(=O)=O)cc1OC (stereo not drawn)	5% (inactive)	20%
Cc1cc2n(c1)CCn1c(C)ccc1-2	17% (inactive)	31%
Cc1ccc(-n2c(=O)c(C#N)cc3c(=O)n4cccc(C)c4nc32)cc1	72% (active)	29%
COc1ccc2c(c1)c(=O)oc1cc(OCC(=O)NC3CCCCC3)ccc12	31% (inactive)	22%
O=C(O)c1cc(-c2ccc(O)cc2)nc2ccccc12	57% (inactive)	8%
CSc1nc2c(c(=O)[nH]1)C(c1cccs1)C1=C(CCCC1=O)N2 (stereo not drawn)	71% (active)	33%
CCCCCCNC(=O)c1cc(-c2ccco2)nc2ccccc12	92% (active)	2%
Nc1ccc(-c2cc(-c3ccc(N)cc3)nc(-c3ccccc3)n2)cc1	43% (inactive)	29%
Oc1ccccc1N=Nc1nc(-c2ccccc2)c(-c2ccccc2)[nH]1	36% (inactive)	36%
O=C(Cc1ccccc1)Nc1ccc2oc(-c3cccnc3)nc2c1	65% (inactive)	20%
NC(=O)c1c(NC(=O)c2cc3ccccc3o2)sc2c1CCC2	18% (inactive)	54%
CN(C)c1ccc(N=Cc2ccco2)cc1	47% (inactive)	14%
O=C(CSc1nnc(SCC(=O)c2ccco2)s1)c1ccco1	56% (inactive)	33%
CCCc1nnc2n1N=C(c1ccc(-c3cc(Cl)ccc3Cl)o1)CS2	43% (inactive)	48%
Cc1cc(N)ccc1N=Nc1c(C)n(C)n(-c2ccccc2)c1=O	15% (inactive)	31%
O=c1c(C(c2ccc(O)cc2)c2c(O)nc3n(c2=O)CCS3)c(O)nc2n1CCS2	3% (inactive)	7%
O=C(c1cc2c(s1)CCC2)N1CCN(c2ccccc2)CC1	52% (inactive)	7%
Cc1cccc(N2CCN(C(=O)c3cc4c(=O)n(C)c5ccccc5c4n3C)CC2)c1C	46% (inactive)	27%
Cc1cnc(C(=O)OCC(=O)c2csc(N3CCCCC3)n2)cn1	47% (inactive)	23%
CC(Cc1ccc(O)c(O)c1)C(C)Cc1ccc(O)c(O)c1 (stereo not drawn)	65% (inactive)	18%

Compound	inhibition (at 10 µM)	inhibition [1]
Cc1nn(-c2ccccc2)c(/N=C/c2ccc(O)cc2)c1-c1ccccc1	78% (active)	44%
c1coc(-c2nnc3sc(Cc4cccs4)nn23)c1	5% (inactive)	53%
COc1ccc(OC)c(/C=N/c2oc(-c3ccco3)c(-c3ccco3)c2C#N)c1	31% (inactive)	31%
Cc1ccnc(NS(=O)(=O)c2ccc(NC(=O)c3cc(-c4ccc(Br)cc4)nc4ccccc34)cc2)n1	0% (inactive)	51%
Cc1ccc(C(=O)NCC(=O)OCC(=O)c2c(N)n(C)c(=O)n(C)c2=O)s1	5% (inactive)	25%
CC(=O)Nc1ccc(OC(=O)CC2SC(=O)NC2=O)cc1 (stereo not drawn)	59% (active)	66%
COc1ccc(OC)c(NC(=O)CSc2nc3ccccc3c3nc4ccccc4n23)c1	70% (inactive)	16%
O=c1[nH]c(N/N=C/c2ccc(O)cc2)nc2ccccc12	34% (inactive)	13%
COC(=O)c1ccccc1NC(=O)c1noc2c1CCC2	38% (inactive)	26%
O=C(Oc1cccc(-c2cnc3ccccc3n2)c1)c1ccco1	9% (inactive)	4%
O=C(c1cc2ncc(Br)cn2n1)N1CCN(C(=O)c2ccco2)CC1	62% (active)	67%
COc1ccc(N=C2NC(=O)S/C2=C\c2ccc(N(C)C)cc2)cc1	59% (inactive)	4%
CC1CCCN(c2nc3c(c(=O)[nH]c(=O)n3C)n2Cc2ccccc2Cl)C1 (stereo not drawn)	38% (inactive)	32%
Oc1ccc(-c2[nH]nc(-c3ccccc3)c2-c2nc3ccccc3[nH]2)cc1	33% (inactive)	21%
O=C(O)c1cc(-c2ccco2)nc2ccc(Br)cc12	63% (inactive)	9%
C/C(N)=C(/C#N)C(=O)CSc1nnc(Nc2ccccc2C)s1	44% (inactive)	13%
Nc1ccc(-n2cnc3cc([N+](=O)[O-])ccc32)cc1	34% (inactive)	12%
N#CC1=C(N)OC2=C(CCC/C2=C/c2ccoc2)C1c1ccoc1 (stereo not drawn)	20% (inactive)	34%
O=c1cc(-c2ccc(O)c(O)c2)oc2c(C3O[C@H](CO)[C@@H](O)[C@H](O)[C@H]3O)c(O)cc(O)c12 (stereo partly drawn)	40% (inactive)	17%
COc1ccccc1-c1nnc2n1N=C(c1ccc(O)c(O)c1)CS2	69% (inactive)	21%
O=C(NCCN1CCOCC1)c1cnn2c(-c3ccccc3)cc(-c3ccccc3)nc12	47% (inactive)	21%
O=C(NCc1ccco1)c1cc2ccc(O)cc2oc1=O	44% (inactive)	38%
